Screening data deposited in PubChem by Broad Institute.
RAD52 inh = inhibitors of human RAD52 DNA annealing. P43351. recombinant RAD52 DNA annealing, FRET fluorescence. inhibition, % at 18.7 µM. 360,000 tested, 0.46% active;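 active = every replicate showing at least 50% inhibition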
miR122 inh = blocks miR-122 activity in Huh7 sensor cells | activation (reporter increase), % at 12.5 µM | 340,000 tested, 0.3% active | AID 602342 | Huh7 miR-122 Renilla luciferase sensor, 48 h; neutral wells = 0, positive control = 100;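 active = mean replicate activation score at least 90 and every replicate individually at or above 90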;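 note: higher luciferase means less miR-122 activity so hits act as miR-122 inhibitors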
Casp6 inh = blocks human caspase-6 cleavage activity. P55212. inhibition, % at 12.5 µM. purified caspase-6, Z-VEID-R110 cleavage fluorescence. 350,000 tested, 0.53% active;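 active = mean inhibition across replicates at least about 35%, with every replicate also reaching that limit, limit read from the data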;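 note: 0% = median of neutral control wells and 100% = no fluorescence left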
NSD2 HMT inh = inhibitors of human histone methyltransferase NSD2 | inhibition, % at 12.5 µM | NSD2 peptide methylation, AlphaScreen, 120 min | 310,000 tested, 0.54% active | AID 743445; in the data active = inhibition above about 50%
MLL AF4-AF9 inh = blocks AF4 peptide binding to human AF9. P42568. AlphaScreen, biotin-AF4 peptide binding to FLAG-AF9. inhibition, % at 10 µM. 350,000 tested, 0.47% active;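 active = every replicate reaching a set inhibition limit, whatever the replicate mean, cut at about 25% in these data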;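 note: 0% = plate neutral control median and 100% = total signal loss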
Target sequence (P42568 whole entry, looked up): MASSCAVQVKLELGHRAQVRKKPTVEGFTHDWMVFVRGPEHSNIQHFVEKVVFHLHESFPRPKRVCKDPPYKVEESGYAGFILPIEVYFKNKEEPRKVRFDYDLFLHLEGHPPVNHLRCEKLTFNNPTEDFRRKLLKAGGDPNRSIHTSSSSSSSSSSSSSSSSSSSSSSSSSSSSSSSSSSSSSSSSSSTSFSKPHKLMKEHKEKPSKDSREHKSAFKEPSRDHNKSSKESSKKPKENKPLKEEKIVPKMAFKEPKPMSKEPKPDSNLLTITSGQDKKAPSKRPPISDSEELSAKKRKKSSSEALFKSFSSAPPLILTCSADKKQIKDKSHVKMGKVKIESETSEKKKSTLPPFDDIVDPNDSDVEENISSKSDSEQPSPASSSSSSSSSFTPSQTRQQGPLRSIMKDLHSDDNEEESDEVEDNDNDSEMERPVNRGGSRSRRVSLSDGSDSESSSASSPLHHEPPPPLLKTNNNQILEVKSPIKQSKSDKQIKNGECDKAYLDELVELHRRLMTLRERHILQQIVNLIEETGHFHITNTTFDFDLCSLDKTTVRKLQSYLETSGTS
An asterisk follows results filed as active; i = inactive; . = no result shown; [ ] = remark or other dose. Rows were chosen to be rich in hits. Some 1.5% of all compounds tested hit in one or more screens of this group.

SMILES	RAD52 inh	miR122 inh	Casp6 inh	NSD2 HMT inh	MLL AF4-AF9 inh
O=C(NNS(=O)(=O)c1ccc(Cl)cc1)c1cccc(S(=O)(=O)N2CCOCC2)c1	-8.3	249.2*	-0.6	-2.9	-4.0
N#Cc1cccc(-c2ccc(C3[C@H]4CNC[C@@H]3N4Cc3cc(-c4ccccc4)on3)cc2)c1 (some centres not stated)	62.9*	.	-3.9	.	-6.2
CCc1nc(N2[C@H](CO)[C@H](c3ccccc3-c3ccc(F)cc3)[C@@H]2C#N)sc1C	60.3*	.	-4.3	.	1.8
COc1ccc(/C=N/NC(=O)c2cccnc2)cc1CN1CCc2cc(OC)c(OC)cc2C1C (configuration not stated)	1.3	.	-13.7	4.2	6.6
Cc1ccc2nc(/C(C#N)=C/c3ccc(O)c(O)c3)[nH]c2c1	-31.8	1.1	20.1	94.1*	0.5
O=C(c1cccc(Cl)c1)C1CCCN(C(=O)c2ccc3c(c2)OCO3)C1 (configuration not stated)	-4.6	3.1	4.0	-4.8	31.0*
C[C@@H]1CN([C@H](C)CO)C(=O)c2cc(C#CC3CCCC3)cnc2O[C@H]1CN(C)C(=O)c1ccncc1	-2.0	18.7[16.7 µM]	-0.7	.	0.5
COC(=O)c1ccc(COc2cc([N+](=O)[O-])cc3cccnc23)o1	-8.8	.	37.6*	18.4	-4.2
CCCCC/C=C\C/C=C\C/C=C\CCCCC(=O)O	-32.2	-2.1	39.9*	.	-4.0
O=S(Cc1ccccc1)CC(O)(c1ccccc1)c1ccccc1 (configuration not stated)	.	8.4	.	18.3	.
O=C(O)CC1S/C(=N/N=C/c2ccc(-c3ccc(Cl)c([N+](=O)[O-])c3)o2)NC1=O (configuration not stated)	-13.4	.	35.4*	3.3	-1.8
OCCN=c1cc(-c2ccccc2)oc2ccc(Cl)cc12	.	4.2	.	4.4	.
NCC[C@H]1CC[C@H](NS(=O)(=O)Cc2ccccc2)[C@H](CO)O1	-11.6	-8.7[16.7 µM]	-8.4	.	-0.5
CCC(=O)NC[C@@H]1N[C@@H](CO)[C@H]1c1ccc(-c2cccc(C#N)c2)cc1	-140.2	29.8[16.7 µM]	2.8	.	-1.0
COc1ccc(NC(=O)Cc2cccc(F)c2)cc1S(=O)(=O)Nc1ccccc1Cl	-7.6	332.0*	0.3	.	2.9
CN1C(=O)c2cc(NC(=O)Nc3ccc(Cl)cc3)ccc2OC[C@@H]2O[C@H](CC(=O)NCCN3CCCCC3)CC[C@@H]21	53.7*	-21.7[16.7 µM]	2.5	.	7.2
Oc1cccc(/C=N/N(Cc2ccccc2)c2ccccc2)c1	-28.4	.	1.4	11.4	8.4
CO[C@@H](CN(C)S(=O)(=O)c1ccc(C)cc1)[C@@H](C)CN(Cc1ccccc1Cl)[C@H](C)CO	-12.5	.	3.6	.	-1.3
O=C(O)CCc1ccc(S(=O)(=O)Nc2cc(C(F)(F)F)ccc2N2CCCC2)cc1	-11.4	0.2	67.2*	1.7	1.7
CCC(=O)N(CC)C1=C(O)c2ccccc2C(=O)C1=O	-9.3	21.1	40.0*	17.2	12.7
CO[C@@H]1CN(C)C(=O)c2ccc(NC(=O)CC(F)(F)F)cc2OC[C@H](C)N(C(=O)C2CC2)C[C@H]1C	-85.2	.	6.2	.	-6.1
O=C(NC1CCC1)[C@@H]1[C@@H](CO)[C@@H]2Cn3c(ccc(-c4ccccc4F)c3=O)[C@@H]2N1Cc1ccncc1	85.2*	5.3[16.7 µM]	-1.5	.	0.8
COc1ccc(CN(C)C(=O)c2ccc(OCC(=O)Nc3cccc(C(F)(F)F)c3)c(OC)c2)c(OC)c1	1.1	.	56.7*	-1.8	8.1
Cc1noc(C)c1NC(=O)Nc1ccc2c(c1)C(=O)N([C@H](C)CO)C[C@H](C)[C@@H](CN(C)Cc1ccc(Cl)c(Cl)c1)O2	10.9	-7.6[16.7 µM]	0.1	.	1.4
O=c1ccc2cccc([N+](=O)[O-])c2[nH]1	-15.8	.	2.1	0.6	-13.2
SMILES	RAD52 inh	miR122 inh	Casp6 inh	NSD2 HMT inh	MLL AF4-AF9 inh
CCOC(=O)C1=C(C)NC(=O)NC1c1ccco1 (configuration not stated)	-12.2	2.4	46.4*	4.6	2.2
CCOC(=O)c1cnc2c(C)c(Cl)ccc2c1NCCCN1CCOCC1	3.0	-1.3	-5.2	-2.9	-0.1
CCOC(=O)C1=C(COC(=O)c2ccco2)NC(=O)NC1CC (configuration not stated)	-16.0	-7.1	1.7	-1.4	29.3*
O=S(=O)(NC1CCCCC1)c1cccc(-c2nnc(-c3ccccc3)o2)c1	.	100.4*	.	0.6	.
COC(=O)C1=CO[C@@H](O[C@@H]2OC(CO)[C@@H](O)[C@@H](O)[C@@H]2O)C2C1CC[C@]2(C)O (some centres not stated)	-13.5	1.2	1.0	.	0.1
C[C@@H]1CN([C@@H](C)CO)S(=O)(=O)c2ccc(-c3ccccc3F)cc2O[C@H]1CN(C)Cc1cccnc1	12.9	-18.6[16.7 µM]	0.4	.	6.2
CC(=O)NC[C@H]1[C@@H](c2ccc(C#C[C@@H](C)O)cc2)[C@@H](CO)N1Cc1ccccn1	-9.3	.	0.7	.	-4.6
COCC(=O)Nc1ccc(S(=O)(=O)NCCc2ccccc2)cc1	.	118.1*	.	-1.4	.
O=S(=O)(Nc1ccc(Cl)cc1)c1cccc2cccnc12	-9.5	98.8*	-2.2	14.2	-9.0
Cc1noc(C)c1S(=O)(=O)Nc1ccc2c(c1)C(=O)N([C@@H](C)CO)C[C@@H](C)[C@H](CN(C)Cc1ccc(Cl)c(Cl)c1)OCCCC[C@@H](C)O2	-19.9	-8.5[16.7 µM]	77.5*	.	5.0
CCOc1cc(CNCCO)cc(Br)c1OCc1ccccc1Cl	.	-10.3	.	1.0	.
CC(=O)Nc1nnc(-c2ccc(Cl)s2)o1	-10.6	-2.9	0.5	.	45.1*
COc1ccc(OCC(=O)Nc2ccc(N3CCCCC3)cc2)cc1	-7.8	.	1.2	1.0	-2.0
c1ccc(Nc2nc(-c3ccccc3)nc3ccccc23)cc1	-10.0	-0.6	1.7	-16.0	-8.6
CCCN(C)C[C@@H]1Oc2ncc(-c3ccccc3)cc2C(=O)N([C@@H](C)CO)C[C@H]1C	.	-6.5[16.7 µM]	.	.	.
COc1ccc(S(=O)(=O)N2N=C(C)Oc3ccccc3C2=O)cc1	.	123.2*	.	9.0	.
COCC(=O)N(C)C[C@H]1Oc2ncc(C#Cc3ccccc3)cc2C(=O)N([C@@H](C)CO)C[C@H]1C	-17.4	-3.9[16.7 µM]	0.9	.	-1.6
Fc1cccc(CN2[C@@H]3CNC[C@H]2C3c2ccc(-c3ccccc3)cc2)c1 (some centres not stated)	30.6	.	.	.	.
Cc1cc(/C=N/Nc2ccc([N+](=O)[O-])cn2)c(C)n1-c1ccc(C(=O)O)cc1	-38.3	.	42.8*	1.1	20.1
